According to the supplement of paper PMC7801607:

system: Plasmodium berghei ANKA liver stage in HepG2-A16-CD81; experiment: % inhibition of liver stage parasite viability (luciferase); higher = more inhibition; conditions: 5 µM; 48 h
Description: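 Single-concentration screen of the MMV Pandemic Response Box. P. falciparum NF54 asexual blood stages: pLDH assay, 72 h at 37 °C, 2 and 20 µM, n=2. Stage IV/V gametocytes (NF54): luciferase reporter (NF54-Pfs16-GFP-Luc, 48 h), ATP bioluminescence (24 h) and PrestoBlue (48 h) at 1 and 5 µM, n=1. P. berghei liver stage (luciferase in HepG2-A16-CD81, 48 h post infection) at 5 µM, n=4. All normalised to DMSO and kill controls as % inhibition.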

Going from O=C(NC12CC3CC(CC(C3)C1)C2)c1cc2ccccc2[nH]1 to COC(=O)Nc1nc2ccccc2[nH]1, the “% inhibition of liver stage parasite viability” value (“% inhibition” for short) rises from 11.7% to 30.8%.

Compared with Nc1c(C(=O)NCc2ccco2)c2nc3ccccc3nc2n1CCN1CCCCC1, CCN1CCN(Cc2nc3ccc([N+](=O)[O-])cc3c(=O)n2-c2ccccc2F)CC1 is lower in “% inhibition” value: 28.4% for the first, 14.3% for the second.

Going from NC1(C(=O)O)CCP(=O)(O)CC1 (stereo not drawn) to C[N+]1(C)CCCC(OC(=O)C(O)(c2ccccc2)c2ccccc2)C1 (stereo not drawn), the “% inhibition” value rises from 19.9% to 34%.

Compared with CCCCc1ccc(C(=O)O)nc1, C[C@@]1(O)[C@H](O)[C@@H](CO)O[C@H]1n1ccc2c(N)ncnc21 is lower in “% inhibition” value: 19.3% for the first, 12.7% for the second.

First: CN1C(=O)C(c2ccccc2)C(=O)N(c2ccccc2)c2cc(C(F)(F)F)ccc21 (stereo not drawn)
Second: COc1ccccc1CN[C@H]1C2CCN(CC2)[C@H]1C(c1ccccc1)c1ccccc1
The “% inhibition” value of the first is lower: 7.89% for the first, 17.8% for the second.

Compared with COc1cc(C(C)(C)CCCC(C)C)cc(OC)c1OC, CC(C)Oc1cccc(NC(=O)c2ccccc2C(F)(F)F)c1 is higher in “% inhibition” value: 21% for the first, 23.7% for the second.

For C[C@H]1CC[C@]2(NC1)O[C@H]1C[C@H]3[C@@H]4CC[C@H]5C[C@@H](O)CC[C@]5(C)[C@H]4CC[C@]3(C)[C@H]1[C@@H]2C, the “% inhibition” value was 32%.
